We go through 38 compounds from PubChem BioAssay (EPA / NIEHS).

Molecules are shown by their SMILES. Activity calls are given as the source filed them. How the source made its calls: active means hit-call score of the fitted dose curve at least 0.9, where 1 is the maximum; inactive means score below 0.9.

One assay is described as follows: ATG_GRE_CIS: Attagene CIS-FACTORIAL HepG2 Assay for human Glucocorticoid Response Elements (GRE) (AID 2282947). To be noted: HepG2 GRE cis-reporter, Attagene multiplex mRNA; actives raise or lower the signal. In outline:
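Endogenous transcription factor activity is read through cis-element reporter constructs transiently transfected into HepG2 cells. After 24 h treatment, labelled RT-PCR products are resolved by capillary electrophoresis; DMSO sets baseline for bidirectional curve fitting.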
Regarding `COCCc1ccc(OCC(O)CNC(C)C)cc1` (centres undefined), the call was inactive. Same read-out and setting: the value for `NCCNc1cccc2ccccc12` was “inactive”.

Regarding `C=C(C#N)C(=O)OCC`, the outcome was inactive. Still for that read-out and setting: the value for `CC(C)=CCCC(C)CC(=O)O` (centres undefined) was “inactive”; that for `Cc1c(OCC(F)(F)F)ccnc1CS(=O)c1nc2ccccc2[nH]1` (centres undefined) was “inactive”. Still for that read-out and setting: to `Nc1ccc(NCCO)c([N+](=O)[O-])c1` belongs “inactive”; to `CCOC(=O)c1ccc(N)cc1`, “inactive”; to `C=C(C)CNCC`, “inactive”.

Consider `CC(C)(N=C=O)c1cccc(C(C)(C)N=C=O)c1`, for which the result was inactive. In the case of `COC(=O)c1ccc(C)cc1C1=NC(C)(C(C)C)C(=O)N1` (centres undefined) (tested in a mixture with another compound), the compound was called inactive.

Regarding `CN1C(=O)c2ccccc2C1=O`, the compound was called inactive. The same measure, in the same setting: to `OCCCCC(O)CO` (centres undefined) belongs “inactive”; to `CCCCCCCCCCCC(=O)OC[C@@H](O)[C@H]1OC[C@H](O)[C@H]1O`, “inactive”. Still for that read-out and setting: to `CCCCCC(C)=O` belongs “inactive”. On the same count and under the same terms, the value for `C[C@H](CCC(=O)NCC(=O)O)[C@H]1CC[C@H]2[C@@H]3[C@H](O)C[C@@H]4C[C@H](O)CC[C@]4(C)[C@H]3C[C@H](O)[C@]12C` was “inactive”. Consider `CC(C=O)Cc1ccc(C(C)(C)C)cc1` (centres undefined), for which the compound was classed as inactive.

As to `c1ccc(CN(Cc2ccccc2)Cc2ccccc2)cc1`, the compound was called inactive. Still for that read-out and setting: the value for `CC/C=C\CC/C=C/CO` was “inactive”; that for `CCCCSCCCC` was “inactive”. The same measure, in the same setting: to `C=C(CC(=O)O)C(=O)O` belongs “inactive”; to `C=CCOC(=O)CCCCCC`, “inactive”.

Turning to `OC[C@H]1O[C@@H]2O[C@H]3[C@H](O)[C@@H](O)[C@@H](O[C@H]4[C@H](O)[C@@H](O)[C@@H](O[C@H]5[C@H](O)[C@@H](O)[C@@H](O[C@H]6[C@H](O)[C@@H](O)[C@@H](O[C@H]7[C@H](O)[C@@H](O)[C@@H](O[C@H]8[C@H](O)[C@@H](O)[C@@H](O[C@H]9[C@H](O)[C@@H](O)[C@@H](O[C@H]1[C@H](O)[C@H]2O)O[C@@H]9CO)O[C@@H]8CO)O[C@@H]7CO)O[C@@H]6CO)O[C@@H]5CO)O[C@@H]4CO)O[C@@H]3CO`, the call was inactive. Take `COc1ccc(CCO)cc1`: the AC50 was 183 µM (active).

For the compound `FC(F)(F)COCC(F)(F)F`, the result was inactive. The same measure, in the same setting: the value for `C=C(C)C(=O)OCCOCCOCCOC(=O)C(=C)C` was “inactive”; that for `[Cl][Au]([Cl])[Cl]` was “inactive”.

The nature of the next assay: ATG_ISRE_CIS: Attagene CIS-FACTORIAL HepG2 Assay for human Interferon Regulatory Factor 1 (IRF1) binding to an Interferon-Stimulated Response Element (ISRE) (AID 2282948). To be noted: HepG2 ISRE cis-reporter (Attagene), mRNA transcription readout; actives raise or lower the signal. The procedure, abridged: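 HepG2 cells transiently transfected with multiplexed cis-promoter reporter units; after 24 h compound exposure, reporter mRNA quantified by RT-PCR, FAM labelling, HpaI digestion and capillary electrophoresis. Bidirectional fit versus DMSO baseline.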
With `CCCC(O)C(O)CO` (centres undefined), the compound was called inactive. On the same count and under the same terms, to `COCCc1ccc(OCC(O)CNC(C)C)cc1` (centres undefined) belongs “inactive”; to `NCCNc1cccc2ccccc12`, “inactive”.

`C=C(C#N)C(=O)OCC`: the AC50 was 169 µM (active). Regarding `CC(C)=CCCC(C)CC(=O)O` (centres undefined), the call was inactive. Still for that read-out and setting: the value for `Cc1c(OCC(F)(F)F)ccnc1CS(=O)c1nc2ccccc2[nH]1` (centres undefined) was “inactive”; that for `Nc1ccc(NCCO)c([N+](=O)[O-])c1` was “inactive”. Consider `CCOC(=O)c1ccc(N)cc1`, for which the outcome was inactive. As for `Oc1ccc2cc(SSc3ccc4cc(O)ccc4c3)ccc2c1`, the AC50 was 100 µM (active).

Regarding `CC1=CC[C@@]23C[C@@H]1C(C)(C)[C@@H]2CC[C@H]3C`, the compound was classed as inactive. Take `C=C(C)CNCC`: the outcome was inactive.

Take `CC(=O)NCCO`: the compound was classed as inactive. On to `CC(C)(N=C=O)c1cccc(C(C)(C)N=C=O)c1`, for which the compound was classed as inactive.

As to `COC(=O)c1ccc(C)cc1C1=NC(C)(C(C)C)C(=O)N1` (centres undefined) (tested in a mixture with another compound), the result was inactive.

With `CN1C(=O)c2ccccc2C1=O`, the outcome was inactive.

Regarding `OCCCCC(O)CO` (centres undefined), the call was inactive. Still for that read-out and setting: the value for `CCCCCCCCCCCC(=O)OC[C@@H](O)[C@H]1OC[C@H](O)[C@H]1O` was “inactive”. Same read-out and setting: to `CN(c1nccc(=O)[nH]1)C1CCN(c2nc3ccccc3n2Cc2ccc(F)cc2)CC1` belongs “inactive”. On the same count and under the same terms, to `CCCCCC(C)=O` belongs “inactive”.

Take `C[C@H](CCC(=O)NCC(=O)O)[C@H]1CC[C@H]2[C@@H]3[C@H](O)C[C@@H]4C[C@H](O)CC[C@]4(C)[C@H]3C[C@H](O)[C@]12C`: the call was inactive. On the same count and under the same terms, the value for `CC(C=O)Cc1ccc(C(C)(C)C)cc1` (centres undefined) was “inactive”; that for `CN1CCOCC1` was “inactive”; that for `c1ccc(CN(Cc2ccccc2)Cc2ccccc2)cc1` was “inactive”. The same measure, in the same setting: to `CC/C=C\CC/C=C/CO` belongs “inactive”; to `CCCC(=O)c1ccccc1`, “inactive”. Turning to `CCCCCCC(=O)c1ccccc1`, the call was inactive. Consider `O=C1OC(=O)c2c(Cl)c(Cl)c(Cl)c(Cl)c21`, for which the compound was called inactive.

In the case of `CCCCSCCCC`, the compound was classed as inactive. As to `C=C(CC(=O)O)C(=O)O`, the outcome was inactive. Same read-out and setting: the value for `C=CCOC(=O)CCCCCC` was “inactive”. Still for that read-out and setting: the value for `OC[C@H]1O[C@@H]2O[C@H]3[C@H](O)[C@@H](O)[C@@H](O[C@H]4[C@H](O)[C@@H](O)[C@@H](O[C@H]5[C@H](O)[C@@H](O)[C@@H](O[C@H]6[C@H](O)[C@@H](O)[C@@H](O[C@H]7[C@H](O)[C@@H](O)[C@@H](O[C@H]8[C@H](O)[C@@H](O)[C@@H](O[C@H]9[C@H](O)[C@@H](O)[C@@H](O[C@H]1[C@H](O)[C@H]2O)O[C@@H]9CO)O[C@@H]8CO)O[C@@H]7CO)O[C@@H]6CO)O[C@@H]5CO)O[C@@H]4CO)O[C@@H]3CO` was “inactive”; that for `CCO/C=C1\N=C(c2ccccc2)OC1=O` was “inactive”; that for `COc1ccc(CCO)cc1` was “inactive”. Consider `C#CC(C)N(C)C(=O)Nc1ccc(Cl)cc1` (centres undefined), for which the outcome was inactive. For `FC(F)(F)COCC(F)(F)F`, the compound was called inactive. Still for that read-out and setting: the value for `O=C(Nc1ccc2c(O)c(N=Nc3ccc(N=Nc4ccc(S(=O)(=O)O)cc4)cc3)c(S(=O)(=O)O)cc2c1)c1ccccc1` was “inactive”; that for `C=C(C)C(=O)OCCOCCOCCOC(=O)C(=C)C` was “inactive”; that for `[Cl][Au]([Cl])[Cl]` was “inactive”.

By AC50 is commonly meant the midpoint of the concentration-response curve, whichever way the signal moves.
